Hits are enriched below; roughly 19% of the tested compounds scored in any of these assays.
HT1080-NT tox: kills 2HG-producing HT-1080-NT fibrosarcoma cells | AID 686970 | actives 1.6% (n = 360,000) | HT-1080-NT fibrosarcoma viability, CellTiter-Glo ATP luminescence, 48 h | Potency, µM (titrated, usually from 46.1 µM), for the others: top-dose activity, negative = less viability, hits mostly cytotoxic;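 note: NT is the 2HG producing partner of a matched IDH1 knockdown line; potency is the fitted concentration of half-maximal effect; 0% = DMSO-treated cells and -100% = media-only wells without cells; nearly all actives have a fitted effect of over 55% in size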
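Compounds were tested in concentration-response format on HT-1080-NT cells for 48 hours at 37 degrees C. Cell viability came from CellTiter-Glo luminescence; curves were classified by r2, response magnitude and activity.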
HT1080 IDH1KD tx: HT-1080 IDH1 knockdown cell toxicity (counter line). HT-1080 IDH1 knockdown viability, ATP luminescence, 48 h. Potency, µM (top dose mostly 46.1 µM), for inactives: top-dose activity, negative = toxicity, most hits filed as cytotoxic. actives 2% (n = 360,000). AID 686971;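 note: potency is the fitted concentration of half-maximal effect; 0% = DMSO wells and -100% = cell-free medium wells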
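In this qHTS, HT-1080 cells depleted of IDH1 are exposed for 48 h at 37 °C to compound titrations. Toxicity is scored from CellTiter-Glo luminescence, with DMSO as full viability and medium alone as none.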
IL-1B inflam inh: inhibitors of inflammasome signaling (IL-1 beta secretion); THP-1 LPS/ATP IL-1B secretion, AlphaLISA, 16 h; hits give low values; activity change, % at 57.5 µM; actives 4.7% (n = 360,000); in the data active = activity change below about -50%; inconclusive = mostly about -30% to -49%
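Secreted IL-1B measured by AlphaLISA bead assay after 16 h compound exposure of THP-1 cells; compounds (final up to 57.5 uM) added 1 h before LPS (250 ng/mL) and ATP (1.25 mM) stimulation; lower signal means less secretion.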
TDP1 cell noCPT: qHTS for Inhibitors of human tyrosyl-DNA phosphodiesterase 1 (TDP1): qHTS in cells in absence of CPT. DT40 Tdp1-/- hTDP1 cells, no CPT, ATP luminescence, 48 h. Potency, µM (series often up to 46.2 µM), without a hit: at the highest dose activity change, negative = growth inhibition, most hits filed as inhibitors. actives 15% (n = 420,000); note: potency is the fitted concentration of half-maximal effect; nearly all actives have a fitted effect of over 55% in size
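Readout: luminescence from CellTiter-Glo after 30 min in the dark at RT. Cells: DT40 Tdp1-/- with stable hTDP1, 400/well. Exposure: compounds alone, ≥48 hr, 37 °C.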
DT40 TDP1 CPT: growth inhibition of DT40 Tdp1-/-;hTDP1 cells with camptothecin (screen for TDP1 inhibitors) | chicken DT40 Tdp1-/-;hTDP1 cells + 20 nM CPT, ATP luminescence, 48 h | Potency, µM (series often up to 46.2 µM), for inactives: at the highest dose activity change, negative = growth inhibition, hits mostly inhibitors | actives 12% (n = 420,000); note: potency is the fitted concentration of half-maximal effect; nearly all actives have a fitted effect of over 55% in size
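Cell growth measured by CellTiter-Glo luminescence after a minimum 48 h, 37 C compound exposure with 20 nM CPT in Tdp1-knockout DT40 cells stably expressing hTDP1, seeded 400/well; qHTS titration format.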
ELG1 DNA repair: inhibitors of ELG1-dependent DNA repair in HEK293T cells; AID 504467; HEK293T ELG1-luciferase reporter, luminescence, 16 h; DNA damage induced by 5-fluorouridine; Potency, µM (doses to about 46.1 µM), for the others: at the top dose activity change, negative = inhibition, hits mostly inhibitors; actives 2.3% (n = 330,000); note: potency is the fitted concentration of half-maximal effect; nearly all actives have a fitted effect of over 55% in size
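Overnight (16 hr) co-exposure of 2,000 cells/well to 5-fluorouridine and compound at 37 °C preceded detection. Luciferase was quantified via ONE-Glo luminescence; loss of signal denotes inhibition.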
* = called active by the depositor; i = inactive; ? = inconclusive; / = no result given; ! = not active in a repeat; [ ] = dose if it differs, or a comment. Unless noted, calls come from the whole dose curve; as a rule, active = well fitted curve in the direction sought with a large enough effect; inconclusive = small, poorly fitted or top-dose-only effect, or another doubt; inactive = no such curve, though single readings can be large; an effect the other way counts as inactive or inconclusive. Unless noted, % is set by controls: 0 for no effect and ±100 for the full control effect.

SMILES	HT1080-NT tox	HT1080 IDH1KD tx	IL-1B inflam inh	TDP1 cell noCPT	DT40 TDP1 CPT	ELG1 DNA repair
CNC(C)C#Cc1ccc2oc3cccc(OC)c3c(=O)c2c1 (stereo not given)	9%	9%	0	?	?	?
CCN(CC(=O)Nc1ccc2c(c1)OCCO2)C(=O)c1ccc(C)c(S(=O)(=O)N2CCOCC2)c1	2%	-1%	-3	-23%	-26%	7%
CC(C)CN=Cc1c(O)c([N+](=O)[O-])cc2oc3c(c12)CCCC3	-10%	-12%	22	?	?	-5%
Cc1cc(C)c2c(=O)cc(C(=O)Nc3ccc(S(=O)(=O)Nc4nc(C)cc(C)n4)cc3)oc2c1	/	/	/	?	12%	/
OC(CNCc1ccc(Cl)cc1)C(F)(F)F (stereo not given)	2%	-5%	-10	?	6%	0%
Clc1cccc(N2CCN(CCCN3CCN(c4ccccc4)CC3)CC2)c1	-26%	?	-53*	?	26µM*	/
CCOc1ccc(N=C2NC(=O)CS2)cc1	-2%	0%	0	9%	-10%	-6%
CCC(CC)C(=O)Nc1nnc(S(=O)(=O)Nc2ccccc2C)s1	3%	-2%	0	-26%	-1%	?
C[C@@H](NC(=O)c1[nH]cnc1C(=O)Nc1nccs1)c1ccccc1	0%	-7%	-1	?	?	?
O=C(c1cccnc1)C1CCCN(Cc2ccc3c(c2)CN(C(=O)c2ccc4[nH]ccc4c2)CCO3)C1 (stereo not given)	/	/	/	?	-6%[9.04 µM]	/
COc1cc(OC)c(C=NNC(=S)NC23CC4CC(CC(C4)C2)C3)c(OC)c1	-6%	0%	12	6.5µM*	6.5µM*	/
CCSc1ccccc1C(=O)Nc1ccc([N+](=O)[O-])cc1OC	-1%	0%	0	21µM*	?	?
COc1cccc(CNC(=O)C(=O)NCC2OCCCN2S(=O)(=O)c2cc(C)ccc2C)c1 (stereo not given)	4%	2%	i	-30%	?	-35%
COc1ccc(NS(=O)(=O)c2cccs2)cc1S(=O)(=O)N1CCOCC1	6%	17%	16	-4%	13%	0%
NC(COCc1ccccc1)c1csc(Nc2nncc3ccccc23)n1 (stereo not given)	?	?	?	21µM*	?	/
O=c1/c(=C\c2cccnc2)sc2nc3ccccc3n12	24%	8%	19	?	-11%	?
Cc1ccc2c(=O)c(C(=O)c3ccc(F)cc3)cn(CC(=O)NCc3ccccc3Cl)c2n1	/	/	/	-7%	-24%	/
CCOc1cc2[nH]c(=O)n(CCCC(=O)N3CCN(c4ccc(OC)cc4)CC3)c(=O)c2cc1OCC	/	/	/	21µM*	?	/
O=C1Nc2ccccc2N=C(c2ccc3c(c2)OCO3)C1N(C(=O)c1ccnc2ccccc12)c1ccccc1 (stereo not given)	?	?	?	18µM*	21µM*	/
Cc1ccc(C(C)(C)C)c(SCC(=O)Nc2nnc(C)s2)c1	3%	-14%	1	-12%	2%	3%
Cc1ccc(NC(=O)CCl)cc1S(=O)(=O)N1CCCCCC1	16µM*	8.2µM*	-87*	2.6µM*	2.1µM*	?
CN(Cc1ccccc1)c1nc2nonc2nc1N1CCCC(CN2CCCC2=O)C1 (stereo not given)	-6%	-4%	-19	?	?	?
c1ccc(C2Oc3ccccc3C3CC(c4cccs4)=NN32)cc1 (stereo not given)	-17%	-23%	-4	16µM*	?	?
Cc1ccc(CNCc2cn[nH]c2-c2ccc(C)cc2)cc1	/	/	/	13µM*	7.9µM*	/
O=c1c2ccccc2nc(-c2ccccc2)n1Cc1ccccc1	-1%	-3%	-15	26µM*	-20%	?
SMILES	HT1080-NT tox	HT1080 IDH1KD tx	IL-1B inflam inh	TDP1 cell noCPT	DT40 TDP1 CPT	ELG1 DNA repair
COc1ccc(C2=NOC(C(=O)NCc3ccco3)C2)cc1 (stereo not given)	7.1µM*	6.3µM*	15	2.8µM*	4µM*	?
COCCNC(=O)c1ccc2c(Cl)c3c(nc2c1)CCC3	11%	8%	-7	-25%	5%	?
COc1ccccc1CNC(=O)c1ccc2nc(-c3ccccc3)c(-c3ccccc3)nc2c1	/	/	/	18µM*	?	/
Cc1ccc(C(=O)OCc2cc(=O)n3c(C)csc3n2)s1	-3%	-3%	0	2%	-6%	?
Cc1ccc(C(=O)NC(=S)/C=C2\N(C)c3ccccc3C2(C)C)cc1	-15%	-21%	-17	3.7µM*	8.2µM*	-12%
CCn1cc(C(=O)NC(C)c2ccccc2)c(=O)c2cc(S(=O)(=O)N3CCc4ccccc4C3)ccc21 (stereo not given)	/	/	/	16µM*	?	/
C[C@@H](NCCCn1cnc2c(OCc3ccccc3)ncnc21)c1cccc2ccccc12	-29%	?	-27	16µM*	?	/
CCOC(=O)c1c(C)[nH]c(CCC(=O)Nc2cc(C)cc(C)c2)c1C	/	/	/	23µM*	?	/
CCCN(CCC)CCCNC(=O)C1CCC(CNS(=O)(=O)c2ccc(NC(C)=O)cc2)CC1 (stereo not given)	/	/	/	-13%	10%	/
O=C1CCNc2cc3ccccc3cc21	-21%	16µM*	19	?	?	?
COc1ccccc1CCC(=O)OCC(=O)Nc1cc(C)nn1-c1ccccc1	5%	-1%	5	-4%	5%	0%
CSc1ccc(NC(=O)NCCCN2CCN(c3ccccc3F)CC2)cc1	?	?	?	21µM*	21µM*	?
O=C(c1ccc(Cl)cc1)c1ccc(OCC(O)CN2CCOCC2)cc1 (stereo not given)	0%	-4%	-4	16µM*	23µM*	?
Cc1c(C(=O)Nc2ccc(Br)cc2F)sc2ncnc(N(C)C3CCCCC3)c12	/	/	/	-4%	0%	/
CCc1ccc2c(c1)C(c1ccc(N3CCOCC3)cc1)=NNC(c1ccncc1)=N2	-17%	-12%	-3	-2%	-15%	-6%
O=C(Nc1nnc(C2=COCCO2)o1)c1ccc(F)cc1	0%	-20%	-1	?	?	7%
CCN(CC(=O)Nc1cc(Cl)cc(Cl)c1)CC(=O)NC1CCS(=O)(=O)C1 (stereo not given)	0%	-7%	-5	?	-25%	-1%
Cn1ncc2cc3c(Nc4ccc(Cl)cc4)cccc3nc21	?	?	-25	12µM*	21µM*	/
